Values joined by “and” are separate entries in the source; they are usually repeats but may differ in a detail not shown here. Equal values may be shown once. In all, about 5,500 compounds went through this assay and about 2,000 (36%) were called active. Roughly 18% stayed inconclusive and do not appear here. The list shows a part of the results. Unmarked numbers belong to inactive results. No stated cut-off is given here; in the data, active means normalized growth mostly below about 0.91 (no sharp cut-off); inconclusive means no clear call, values can overlap the other calls; inactive means mostly above about 0.92.
Assay: chemical genetic growth profiling, strain panel (AID 1159580);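 further: tested at 20 µM; growth read once vehicle control cultures reached saturation at 30 °C; 1 = growth at the plate median or of vehicle wells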
Conditions: S. cerevisiae deletion strains, growth OD

C[C@H]1O[C@@H](O[C@H]2[C@@H](O)C[C@H](O[C@H]3[C@@H](O)C[C@H](O[C@H]4CC[C@]5(C)C6CC[C@]7(C)[C@@H](C8=CC(=O)OC8)CC[C@]7(O)C6CC[C@@H]5C4)O[C@@H]3C)O[C@@H]2C)C[C@H](O)[C@@H]1O (some centres not stated)
normalized growth (locus YAL021C, strain ccr4, stronger effect = lower value): 0.984 | normalized growth (locus YAL026C, strain drs2, stronger effect = lower value): 0.965 | normalized growth (locus YAL030W, strain snc1, stronger effect = lower value): 0.964 | normalized growth (locus YBL061C, strain skt5, stronger effect = lower value): 0.975 | normalized growth (locus YBR009C, strain hhf1, stronger effect = lower value): 0.968 | normalized growth (locus YBR021W, strain FUR4, stronger effect = lower value): 0.968 | normalized growth (locus YBR023C, strain chs3, stronger effect = lower value): 0.957 | normalized growth (locus YBR171W, strain sec66, stronger effect = lower value): 0.98 | normalized growth (locus YBR229C, strain ROT2, stronger effect = lower value): 0.982 | normalized growth (locus YBR231C, strain swc5, stronger effect = lower value): 0.979 | normalized growth (locus YBR279W, strain paf1, stronger effect = lower value): 0.967 | normalized growth (locus YCL011C, strain gbp2, stronger effect = lower value): 0.951 | normalized growth (locus YCL016C, strain dcc1, stronger effect = lower value): 0.921 | normalized growth (locus YCL029C, strain bik1, stronger effect = lower value): 0.976 | normalized growth (locus YCL061C, strain MRC1, stronger effect = lower value): 1.01 | normalized growth (locus YCL069W, strain vba3, stronger effect = lower value): 0.969 | normalized growth (locus YCR088W, strain abp1, stronger effect = lower value): 0.99 | normalized growth (locus YDL005C, strain med2, stronger effect = lower value): 1.01 | normalized growth (locus YDL035C, strain GPR1, stronger effect = lower value): 1.03 | normalized growth (locus YDL040C, strain nat1, stronger effect = lower value): 0.975 | normalized growth (locus YDL074C, strain BRE1, stronger effect = lower value): 0.982 | normalized growth (locus YDL101C, strain DUN1, stronger effect = lower value): 0.987 | normalized growth (locus YDL134C, strain PPH21, stronger effect = lower value): 1.02 | normalized growth (locus YDL185W, strain tfp1, stronger effect = lower value): 1 | normalized growth (locus YDL192W, strain arf1, stronger effect = lower value): 1 | normalized growth (locus YDR001C, strain nth1, stronger effect = lower value): 0.968 | normalized growth (locus YDR069C, strain doa4, stronger effect = lower value): 1.02 | normalized growth (locus YDR101C, strain arx1, stronger effect = lower value): 1.01 | normalized growth (locus YDR137W, strain rgp1, stronger effect = lower value): 0.976 | normalized growth (locus YDR159W, strain sac3, stronger effect = lower value): 0.948 | normalized growth (locus YDR162C, strain NBP2, stronger effect = lower value): 1.01 | normalized growth (locus YDR195W, strain ref2): 1.03 | normalized growth (locus YDR297W, strain sur2, stronger effect = lower value): 0.986 | normalized growth (locus YDR318W, strain mcm21, stronger effect = lower value): 0.989 | normalized growth (locus YDR334W, strain swr1, stronger effect = lower value): 0.983 | normalized growth (locus YDR335W, strain msn5, stronger effect = lower value): 0.984 | normalized growth (locus YDR388W, stronger effect = lower value): 0.986 | normalized growth (locus YDR392W, strain spt3, stronger effect = lower value): 0.931 | normalized growth (locus YDR502C, strain sam2, stronger effect = lower value): 0.993 | normalized growth (locus YEL003W, strain gim4, stronger effect = lower value): 0.989 | normalized growth (locus YEL037C, strain rad23, stronger effect = lower value): 0.976 | normalized growth (locus YEL061C, strain CIN8 (second series), stronger effect = lower value): 0.971 | normalized growth (locus YEL061C, strain CIN8, stronger effect = lower value): 0.999 | normalized growth (locus YER015W, strain faa2, stronger effect = lower value): 0.977 | normalized growth (locus YER016W, strain bim1, stronger effect = lower value): 0.98 | normalized growth (locus YER110C, stronger effect = lower value): 0.989 | normalized growth (locus YER111C, strain swi4, stronger effect = lower value): 0.969 | normalized growth (locus YER155C, strain BEM2 (second series), stronger effect = lower value): 1.03 | normalized growth (locus YER155C, strain BEM2, stronger effect = lower value): 0.988 | normalized growth (locus YER167W, strain BCK2, stronger effect = lower value): 1 | normalized growth (locus YFR010W, strain ubp6, stronger effect = lower value): 1 | normalized growth (locus YGL078C, strain dbp3, stronger effect = lower value): 0.983 | normalized growth (locus YGL086W, strain mad1, stronger effect = lower value): 1.02 | normalized growth (locus YGL167C, strain pmr1, stronger effect = lower value): 1 | normalized growth (locus YGL173C, strain kem1, stronger effect = lower value): 0.972 | normalized growth (locus YGL227W, strain vid30, stronger effect = lower value): 0.989 | normalized growth (locus YGL240W, strain doc1, stronger effect = lower value): 1.05 | normalized growth (locus YGL248W, strain PDE1, stronger effect = lower value): 0.959 | normalized growth (locus YGL253W, strain hxk2, stronger effect = lower value): 0.761 (active) | normalized growth (locus YGR135W, strain pre9, stronger effect = lower value): 0.965 | normalized growth (locus YGR252W, strain gcn5, stronger effect = lower value): 0.967 | normalized growth (locus YHR013C, strain ard1, stronger effect = lower value): 0.984 | normalized growth (locus YHR027C, strain rpn1, stronger effect = lower value): 0.996 | normalized growth (locus YHR030C, strain SLT2, stronger effect = lower value): 1 and 1.02 | normalized growth (locus YHR079C, strain IRE1 (second series), stronger effect = lower value): 0.982 | normalized growth (locus YHR079C, strain IRE1, stronger effect = lower value): 1.03 | normalized growth (locus YHR094C, strain hxt1, stronger effect = lower value): 0.978 | normalized growth (locus YHR129C, strain ARP1, stronger effect = lower value): 1 | normalized growth (locus YHR142W, strain chs7, stronger effect = lower value): 0.926 | normalized growth (locus YHR200W, strain rpn10, stronger effect = lower value): 0.999 | normalized growth (locus YIL066C, strain RNR3, stronger effect = lower value): 0.993 | normalized growth (locus YIL073C, strain SPO22, stronger effect = lower value): 0.936 | normalized growth (locus YIL125W, strain kgd1, stronger effect = lower value): 0.985 | normalized growth (locus YIR030C, strain dcg1, stronger effect = lower value): 0.976 | normalized growth (locus YJL092W, strain hpr5, stronger effect = lower value): 0.981 | normalized growth (locus YJL095W, strain BCK1 (second series), stronger effect = lower value): 0.991 | normalized growth (locus YJL095W, strain BCK1, stronger effect = lower value): 0.953 and 1.05 | normalized growth (locus YJL115W, strain asf1, stronger effect = lower value): 0.965 | normalized growth (locus YJL129C, strain trk1, stronger effect = lower value): 0.988 | normalized growth (locus YJL134W, strain LCB3, stronger effect = lower value): 0.995 | normalized growth (locus YJL154C, strain vps35, stronger effect = lower value): 0.979 | normalized growth (locus YJL164C, strain tpk1, stronger effect = lower value): 0.962 | normalized growth (locus YJL166W, strain qcr8, stronger effect = lower value): 1.03 | normalized growth (locus YJL168C, strain set2, stronger effect = lower value): 0.981 | normalized growth (locus YJL187C, strain SWE1 (second series), stronger effect = lower value): 0.974 | normalized growth (locus YJR043C, strain POL32, stronger effect = lower value): 1.04 | normalized growth (locus YJR066W, strain TOR1, stronger effect = lower value): 0.958 | normalized growth (locus YKL009W, strain mrt4, stronger effect = lower value): 0.978 | normalized growth (locus YKL068W, stronger effect = lower value): 0.989 | normalized growth (locus YKL085W, strain MDH1 (second series), stronger effect = lower value): 0.963 | normalized growth (locus YKL085W, strain MDH1, stronger effect = lower value): 0.963 | normalized growth (locus YKL160W, strain elf1, stronger effect = lower value): 0.985 | normalized growth (locus YKR001C, strain vps1, stronger effect = lower value): 0.976 | normalized growth (locus YKR026C, strain gcn3, stronger effect = lower value): 0.977 | normalized growth (locus YKR091W, strain srl3, stronger effect = lower value): 0.967 | normalized growth (locus YLL001W, strain dnm1, stronger effect = lower value): 0.989 | normalized growth (locus YLL026W, stronger effect = lower value): 0.977 | normalized growth (locus YLL041C, strain sdh2, stronger effect = lower value): 0.981 | normalized growth (locus YLR027C, strain aat2, stronger effect = lower value): 0.979 | normalized growth (locus YLR039C, strain RIC1, stronger effect = lower value): 0.999 | normalized growth (locus YLR058C, strain SHM2, stronger effect = lower value): 0.978 | normalized growth (locus YLR102C, strain apc9, stronger effect = lower value): 0.979 | normalized growth (locus YLR113W, strain HOG1, stronger effect = lower value): 1.03 | normalized growth (locus YLR221C, strain rsa3, stronger effect = lower value): 0.954 | normalized growth (locus YLR258W, strain gsy2, stronger effect = lower value): 0.96 | normalized growth (locus YLR262C, strain YPT6 (second series), stronger effect = lower value): 0.997 | normalized growth (locus YLR262C, strain YPT6, stronger effect = lower value): 0.992 | normalized growth (locus YLR268W, strain sec22, stronger effect = lower value): 0.988 | normalized growth (locus YLR320W, strain mms22, stronger effect = lower value): 0.928 | normalized growth (locus YLR330W, strain CHS5, stronger effect = lower value): 1 | normalized growth (locus YLR342W, strain FKS1 (second series), stronger effect = lower value): 1.04 | normalized growth (locus YLR342W, strain FKS1, stronger effect = lower value): 1 | normalized growth (locus YLR357W, strain rsc2, stronger effect = lower value): 1.07 | normalized growth (locus YLR370C, strain arc18, stronger effect = lower value): 0.956 | normalized growth (locus YLR371W, strain rom2, stronger effect = lower value): 0.98 | normalized growth (locus YLR384C, strain iki3, stronger effect = lower value): 0.954 | normalized growth (locus YLR418C, strain cdc73, stronger effect = lower value): 0.928 | normalized growth (locus YML016C, strain PPZ1, stronger effect = lower value): 1 | normalized growth (locus YML032C, strain rad52, stronger effect = lower value): 0.996 | normalized growth (locus YML120C, strain ndi1, stronger effect = lower value): 0.992 | normalized growth (locus YML124C, strain tub3, stronger effect = lower value): 0.975 | normalized growth (locus YMR058W, strain fet3, stronger effect = lower value): 1 | normalized growth (locus YMR078C, strain ctf18, stronger effect = lower value): 0.967 | normalized growth (locus YMR125W, strain sto1, stronger effect = lower value): 0.997 | normalized growth (locus YMR129W, stronger effect = lower value): 0.973 | normalized growth (locus YMR205C, strain PFK2, stronger effect = lower value): 0.924 | normalized growth (locus YMR223W, strain ubp8, stronger effect = lower value): 0.966 | normalized growth (locus YMR231W, strain pep5, stronger effect = lower value): 0.992 | normalized growth (locus YMR307W, strain GAS1, stronger effect = lower value): 1.1 | normalized growth (locus YNL067W, strain RPL9B, stronger effect = lower value): 0.981 | normalized growth (locus YNL071W, strain lat1, stronger effect = lower value): 0.979 | normalized growth (locus YNL153C, strain GIM3, stronger effect = lower value): 0.983 | normalized growth (locus YNL183C, strain NPR1, stronger effect = lower value): 0.984 | normalized growth (locus YNL209W, strain ssb2, stronger effect = lower value): 0.977 | normalized growth (locus YNL233W, strain BNI4, stronger effect = lower value): 0.977 | normalized growth (locus YNL248C, strain rpa49, stronger effect = lower value): 0.979 | normalized growth (locus YNL250W, strain rad50, stronger effect = lower value): 0.997 | normalized growth (locus YNL271C, strain bni1, stronger effect = lower value): 0.973 | normalized growth (locus YNL298W, strain CLA4, stronger effect = lower value): 0.984 | normalized growth (locus YNL307C, strain MCK1, stronger effect = lower value): 0.978 | normalized growth (locus YNL322C, strain KRE1 (second series), stronger effect = lower value): 0.972 | normalized growth (locus YNR049C, strain mso1, stronger effect = lower value): 0.977 | normalized growth (locus YNR052C, strain pop2, stronger effect = lower value): 0.999 | normalized growth (locus YOL006C, strain TOP1, stronger effect = lower value): 0.896 | normalized growth (locus YOL012C, strain htz1): 0.968 | normalized growth (locus YOL147C, strain pex11, stronger effect = lower value): 0.984 | normalized growth (locus YOR001W, strain rrp6, stronger effect = lower value): 1.03 | normalized growth (locus YOR061W, strain CKA2, stronger effect = lower value): 0.994 | normalized growth (locus YOR069W, strain VPS5, stronger effect = lower value): 0.994 | normalized growth (locus YOR070C, strain gyp1, stronger effect = lower value): 0.968 | normalized growth (locus YOR080W, strain dia2, stronger effect = lower value): 0.982 | normalized growth (locus YOR083W, strain WHI5, stronger effect = lower value): 0.967 | normalized growth (locus YOR106W, strain vam3, stronger effect = lower value): 1 | normalized growth (locus YOR136W, strain idh2, stronger effect = lower value): 0.985 | normalized growth (locus YOR144C, strain elg1, stronger effect = lower value): 0.985 | normalized growth (locus YOR184W, strain ser1, stronger effect = lower value): 0.963 | normalized growth (locus YOR231W, strain MKK1, stronger effect = lower value): 1.01 | normalized growth (locus YOR265W, strain rbl2, stronger effect = lower value): 0.988 | normalized growth (locus YOR270C, strain vph1, stronger effect = lower value): 0.89 | normalized growth (locus YOR290C, strain snf2, stronger effect = lower value): 0.944 | normalized growth (locus YOR316C, strain cot1, stronger effect = lower value): 0.977 | normalized growth (locus YPL051W, strain arl3, stronger effect = lower value): 1.01 | normalized growth (locus YPL078C, strain atp4, stronger effect = lower value): 1.02 | normalized growth (locus YPL106C, strain sse1, stronger effect = lower value): 0.989 | normalized growth (locus YPL240C, strain hsp82, stronger effect = lower value): 0.999 | normalized growth (locus YPL241C, strain CIN2, stronger effect = lower value): 1 | normalized growth (locus YPL256C, strain CLN2, stronger effect = lower value): 1.02 | normalized growth (locus YPR119W, strain clb2, stronger effect = lower value): 0.981 | normalized growth (locus YPR141C, strain kar3, stronger effect = lower value): 0.953 | normalized growth (locus YPR163C, strain tif3, stronger effect = lower value): 0.981 | normalized growth (locus YPR167C, strain met16, stronger effect = lower value): 0.989 | normalized growth (strain wtn01, stronger effect = lower value): 1

From PubChem BioAssay AID1159580 (chemical genetic matrix, 2015)
